# Measured values taken from PMC6792352, “Limited Chemical Structural Diversity Found to Modulate Thyroid Hormone Receptor in the Tox21 Chemical Library” (Environmental Health Perspectives, 2019).
# Where a name gives a salt, the structure may show the parent alone.
# System: thyroid hormone receptor (endogenous TRα and TRβ)
# Parameters: species or system GH3-TRE-Luc (rat pituitary); GH3-TRE-Luc luciferase reporter, antagonist mode against 1 nM T3, loss of signal, qHTS
# Details: read-out: Average AC50 (uM) GH3-TRE-Antag, antagonist mode, 1 nM T3, no GH3 cytotoxicity hit
row,SMILES,AC50 [µM]
1,CCC(C)(CC)c1cc(NC(=O)c2c(OC)cccc2OC)on1 [Isoxaben],> 90
2,CCC(=O)Oc1ccc(/C(CC)=C(\CC)c2ccc(OC(=O)CC)cc2)cc1 [Diethylstilbestrol dipropionate],56.1
3,CN[C@H]1C[C@@H](N)[C@H](O)[C@@H](O[C@@H]2O[C@H](CO)[C@H](O)[C@@H]3OC4(O[C@H]23)O[C@H]([C@@H](N)CO)[C@H](O)[C@H](O)[C@H]4O)[C@@H]1O (some centres unmarked) [Hygromycin B],12.9
4,CC(C)(O)C(=O)Nc1ccc([N+](=O)[O-])c(C(F)(F)F)c1 [Hydroxyflutamide],> 70
5,CCN(CC)CCNC(=O)c1cc(Br)c(N)cc1OC [Bromopride],38.6
6,"O=C(c1ccc(O)cc1)c1ccc(O)cc1O [2,4,4'-Trihydroxybenzophenone]",> 90
7,COC(C)(C)CCCC(C)C/C=C/C(C)=C/C(=O)OC(C)C (centres unmarked) [Methoprene],43.4
8,CCN(CC)CCOC(=O)[C@H](Cc1cccc2ccccc12)C[C@H]1CCCO1 [Nafronyl oxalate],10.7
9,COc1ccc(-c2cc(=S)ss2)cc1 [Anethole trithione],> 50
10,CCN(CC)c1ccc2c(C)cc(=O)oc2c1 [7-Diethylamino-4-methylcoumarin],85.7
11,O=c1c(-c2ccc(O)cc2)coc2cc(O)ccc12 [Daidzein],87.6
12,CC(C(=O)O)c1ccc2c(c1)CC(=O)c1ccccc1S2 (centres unmarked) [Zaltoprofen],29.1
13,CC(C(=O)O)c1ccc(N2Cc3ccccc3C2=O)cc1 (centres unmarked) [Indoprofen],7.85
14,CCCC[C@H](CC)COC(=O)/C=C/c1ccc(OC)cc1 [Octinoxate],> 50
15,CCO[Si](C)(CCCOCC1CO1)OCC (centres unmarked) [Diethoxy(methyl)[3-(oxiran-2-ylmethoxy)propyl]silane],62.6
16,CC1(C)C2=CCCC(C)(C)[C@]23CC[C@H]1C3 [(-)-Isolongifolene],54.9
17,CC(C(=O)O)c1ccc(C2CCCCC2)c2ccccc12 (centres unmarked) [Quadrisol],35.8
18,CN1[C@@H](CC(=O)c2ccccc2)CCC[C@H]1C[C@H](O)c1ccccc1 [Lobeline],29.3
19,CCN(CCCc1ccccc1)CCCc1ccccc1 [Alverine citrate],10.8

row,SMILES,AC50 [µM]
1,CC1(C)[C@H](C(=O)O[C@H](C#N)c2cccc(Oc3ccccc3)c2)[C@@H]1C=C(Br)Br [Deltamethrin],76.3
2,C=CCCCCCCCCC(=O)O [10-Undecenoic acid],43.6
3,Cc1cc(C(F)(C(F)(F)F)C(F)(F)F)ccc1NC(=O)c1cccc(I)c1C(=O)NC(C)(C)CS(C)(=O)=O [Flubendiamide],33.5
4,COc1ccc2c(c1OC)CN1CCc3cc4c(cc3[C@@H]1C2)OCO4 [Canadine],> 20
5,C=C(C)CN(CC)c1c([N+](=O)[O-])cc(C(F)(F)F)cc1[N+](=O)[O-] [Ethalfluralin],> 90
6,CCCCCc1ccc(N)cc1 [4-Pentylaniline],47.1
7,CC(C)CCOC(=O)/C=C/c1ccccc1 [3-Methylbutyl cinnamate],81.8
8,CC(C)(C)c1ccccc1O [2-tert-Butylphenol],84.6
9,O=S(=O)(c1cccc2cnccc12)N1CCCNCC1 [Fasudil hydrochloride],30.1
10,O=c1oc2c(O)c(O)cc3c(=O)oc4c(O)c(O)cc1c4c23 [Ellagic acid],12.9
11,CC(C)=CCC/C(C)=C/C=C/C(C)=C/C=C/C(C)=C/C=C/C=C(C)/C=C/C=C(C)/C=C/C=C(\C)CCC=C(C)C [Lycopene],31.7
12,C=CCc1ccccc1OCC(O)CNC(C)C (centres unmarked) [Alprenolol],27.2
13,CCOc1cc(N)c(Cl)cc1C(=O)NCC1CN(Cc2ccc(F)cc2)CCO1 (centres unmarked) [Mosapride citrate],43.4
14,CCn1c2ccccc2c2cc(N)ccc21 [3-Amino-9-ethylcarbazole hydrochloride],46.6
15,CC[C@@]1(O)C(=O)OCc2c1cc1n(c2=O)Cc2cc3c(CN(C)C)c(O)ccc3nc2-1 [Topotecan hydrochloride],2.45
16,COc1ccc2nc(NC(=O)Nc3ccccc3)sc2c1 [Frentizole],11.4
17,CC1(C)N=C(N)N=C(N)N1c1ccc(Cl)cc1 [Cycloguanil hydrochloride],28.6
18,CC(Oc1ccc(Oc2ncc(C(F)(F)F)cc2Cl)cc1)C(=O)O (centres unmarked) [Haloxyfop],58.9
19,CC1CC(OC(=O)C(O)c2ccccc2)CC(C)(C)C1 (centres unmarked) [Cyclandelate],44.8
